From PubChem BioAssay
Most compounds without a hit are left out; they make up all but 9.2% or so of the library.
Rab9 promoter act: activates the Rab9 promoter. Huh7 Rab9 promoter-luciferase reporter, luminescence, 24 h. Potency, µM (highest dose often 9.22 µM), without a hit: top-dose activation, negative = inhibition, actives largely listed as activators. 2.8% of 320,000 active; note: % of control where 0% means no effect; nearly all actives have a fitted effect of over 60% in size
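Cells were plated at 1500 per well in reduced-serum medium with 10% FBS and left 2 h. Compound in DMSO was then added for 24 h at 37 °C. Reporter signal was read by luminescence after 10 min with luciferase detection reagent.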
FLuc modulator: inhibits or activates purified firefly luciferase, miR-21 counter-screen; purified FLuc, Km substrates, luminescence inhibition; Potency, µM (series often up to 57.5 µM), inactives show at the top dose activity change, negative = inhibition, usual class: inhibitors; 6.9% of 360,000 active;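 note: plate controls were vehicle for no effect and reference inhibitor for full effect; nearly all actives have a fitted effect of over 55% in size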
Target sequence (P08659 whole entry, looked up): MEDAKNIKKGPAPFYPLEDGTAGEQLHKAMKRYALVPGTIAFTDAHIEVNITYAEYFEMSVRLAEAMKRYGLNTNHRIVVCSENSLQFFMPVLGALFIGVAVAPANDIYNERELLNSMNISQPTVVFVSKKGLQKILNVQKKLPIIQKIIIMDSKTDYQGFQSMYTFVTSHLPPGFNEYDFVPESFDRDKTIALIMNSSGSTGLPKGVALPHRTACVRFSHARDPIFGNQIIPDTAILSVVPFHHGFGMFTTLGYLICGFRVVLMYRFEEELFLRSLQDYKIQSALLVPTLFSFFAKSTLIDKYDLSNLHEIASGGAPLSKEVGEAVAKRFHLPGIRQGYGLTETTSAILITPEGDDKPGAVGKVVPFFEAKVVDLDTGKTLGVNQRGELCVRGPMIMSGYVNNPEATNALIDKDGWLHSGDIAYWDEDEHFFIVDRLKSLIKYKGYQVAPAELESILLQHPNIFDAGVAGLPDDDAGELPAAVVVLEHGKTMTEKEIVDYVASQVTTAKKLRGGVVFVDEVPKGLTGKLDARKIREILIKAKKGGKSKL
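Purified P. pyralis luciferase (10nM final) with 10uM D-luciferin and 10uM ATP (Km levels) in 50mM Tris acetate pH 7.5, 10mM Mg acetate, 0.01% Tween-20, 0.05% BSA; qHTS 6-point titration, ~60 µM downward; luminescence read.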
NPC1 prom act: activates the NPC1 promoter. Huh7 NPC1 promoter luciferase reporter, 24 h. Potency, µM (highest dose often 9.22 µM), inactives show top-dose activation, hits mostly activators. 2.4% of 320,000 active. AID 485313; note: % of control where 0% means no effect; nearly all actives have a fitted effect of over 60% in size
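Luminescence read-out of NPC1 promoter-driven luciferase in stably transfected Huh7 cells; compounds delivered in DMSO and left 24 h at 37C, 5% CO2, qHTS titration format.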
ELG1 genotox: genotoxicity induction in ELG1-luciferase HEK293T cells; HEK293T ELG1-luciferase reporter, luminescence, 16 h; 1.3% of 330,000 active; AID 504466; Potency, µM (titrated, usually from 46 µM), for inactives: top-dose activity change, positive = activation, most hits filed as activators; note: % of control where 0% means no effect; nearly all actives have a fitted effect of over 60% in size
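HEK293T cells expressing luciferase-tagged ELG1 were treated with compound or DMSO for 16 hr at 37°C. Luciferase activity was then read after 30 min with ONE-Glo at room temperature; rising signal flags genetic stress.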
ELG1 repair inh: ELG1-dependent DNA repair inhibition; HEK293T ELG1-luciferase reporter, luminescence, 16 h; DNA damage induced by 5-fluorouridine; Potency, µM (top dose mostly 46.1 µM), for the others: at the highest dose activity change, negative = inhibition, hits mostly inhibitors; 2.3% of 330,000 active; AID 504467; note: % is set by controls: 0 for no effect and ±100 for the full control effect; nearly all actives have a fitted effect of over 55% in size
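Quantitative HTS, concentration-response format. 2,000 cells/well co-treated with 5-fluorouridine and compound, 16 hr in 5% CO2 at 37 °C; ONE-Glo luminescence read after 30 min.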
SMN2 splice enh: enhancers of SMN2 splice variant expression; HEK293 SMN2-luciferase splicing reporter, luminescence, 30-36 h; Potency, µM (series often up to 46.1 µM), for inactives: at the top dose activity change, positive = activation, hits mostly activators; 2.8% of 210,000 active; AID 1458; note: % of control where 0% means no effect; nearly all actives have a fitted effect of over 55% in size
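qHTS luciferase splicing reporter: luminescence rises when SMN2 exon 7 is included in transfected HEK293 cells. Compound exposure lasted 30-36 h at 37C, with 4.5 mM final sodium butyrate as control, followed by a ONE-Glo read.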
* = called active by the depositor; ? = inconclusive; nt = no result given; [ ] = remark or other dose. Calls come from the whole dose curve; as a rule, active = well fitted curve in the direction sought with a large enough effect; inconclusive = small, poorly fitted or top-dose-only effect, or another doubt; inactive = no such curve, though single readings can be large; an effect the other way counts as inactive or inconclusive. Potency is the fitted concentration of half-maximal effect.

SMILES	Rab9 promoter act	FLuc modulator	NPC1 prom act	ELG1 genotox	ELG1 repair inh	SMN2 splice enh
O=C(O)CSc1cc(NS(=O)(=O)c2ccc(Cl)cc2)c2ccccc2c1O	-33.3%	?	-20.6%	-30.9%	?	nt
CC(=C/c1ccco1)/C=N/NC(=O)c1ccncc1	20.3%	16.9µM*	11.3%	0.8%	-67.6%	nt
N#Cc1c(-c2ccccc2)nc(SCc2cccc(Cl)c2)[nH]c1=O	-7.2%	1.7%	4.3%	-1.9%	-1.1%	nt
C/C(=N/OCC(=O)Nc1ccccc1)c1cccs1	?	9.53µM*	?	?	?	-16.6%
CN(C)CCN(C(=O)c1ccc2c(c1)CCCC2)c1nc2c(F)cccc2s1	6.1%	10.7µM*	2.1%	?	?	nt
O=[N+]([O-])c1cccc(S(=O)(=O)Nc2nc3ccccc3nc2Nc2cccc(S(=O)(=O)N3CCCCC3)c2)c1	-26.9%	1.1%	-11.6%	-8.9%	2.06µM*	-51.8%
CC(C)C(=O)Nc1cccc(NC(=S)NC(=O)c2cccs2)c1	2.82µM*	-15.8%	2.82µM*	19.5%	?	nt
CC1(C)OC(=O)C(=NNc2ccc(Br)cc2)C(=O)O1	-4.3%	19µM*	-2.5%	2.2%	?	-28.6%
Cc1ccc(N=C2C(=O)Nc3ccc(C)c(Br)c32)cc1	0.1%	12µM*	2.4%	-2.6%	14.4%	nt
COc1ccc(C(=O)OC2CC3CC[C@H](C2)N3C(C)=O)cc1OC (stereo partly drawn)	nt	nt	nt	nt	nt	0.6%
COCCCNC(=O)Nc1cc(C(=O)NCc2ccc(OC)cc2)ccc1N1CCCC1	nt	-3.9%	nt	nt	nt	nt
Cc1cccc(NS(=O)(=O)c2ccc3c(c2)OCC(C(=O)N2CCCC2)O3)c1C (stereo not drawn)	nt	-10.3%	nt	nt	nt	nt
Cc1c([N+](=O)[O-])c2ccc(O)cc2n1-c1ccccc1	2.0%	1.6%	2.6%	-9.1%	4.61µM*	nt
Cc1ccc2c(N)c(C#N)sc2n1	16.5%	6.2%[2.3 µM]	10.0%	8.6%	26.8%	?
COc1ccc(NC(=O)c2c(C)oc3ccc(O)c(CN4CCN(Cc5ccccc5)CC4)c23)cc1	nt	-12.2%	nt	nt	nt	-30.9%
Cc1cc(NC(=O)CSc2ncnc3c2cnn3-c2ccccc2)no1	-3.2%	-3.8%	-5.5%	-10.6%	?	-15.9%
Cc1c(C2C(C#N)=C(N)N(c3cccc([N+](=O)[O-])c3)C3=C2C(=O)CCC3)cnn1C (stereo not drawn)	6.7%	0.3%	-2.5%	2.4%	6.3%	nt
O=C(N/N=C/c1ccccc1C(F)(F)F)c1ccc2nc[nH]c2c1	?	?	?	11.5%	?	nt
O=C(Nc1ccc(N2CCOCC2)c(Cl)c1)c1ccc([N+](=O)[O-])o1	?	12µM*	26.8%	?	-5.5%	?
N#C/C(=C(/O)c1ccco1)c1nc2ccccc2[nH]1	?	19µM*	15.9%	2.4%	-1.3%	-34.3%
COc1ccc(-c2cn(Cc3ccc(C(N)=O)cc3)c(-c3ccncc3)n2)cc1	2.51µM*	2.39µM*	3.16µM*	?	?	nt
O=C(N/N=C/c1ccc(OCc2ccccc2)cc1)c1ccco1	2.82µM*	?	?	19.5%	?	nt
CCCCN(C)C(=O)Cn1cnc2sc(C)c(S(=O)(=O)N3CCN(c4ccccc4OC)CC3)c2c1=O	-2.0%	-0.1%	-2.4%	-17.4%	5.17µM*	7.1%
CCN(C(=O)Cc1c(C(=O)O)c(C)cn1C)c1cccc(Cl)c1	nt	-0.8%	nt	nt	nt	nt
O=C(Cc1cccs1)NC1CC(=O)N(c2ccccc2)C1 (stereo not drawn)	nt	-1.5%	nt	nt	nt	nt
SMILES	Rab9 promoter act	FLuc modulator	NPC1 prom act	ELG1 genotox	ELG1 repair inh	SMN2 splice enh
Cc1ccc(-c2nnn(CCC(=O)NC(C)(C)C)n2)cc1	?	?	22.4%	15.4%	?	?
CC1(C)CCc2cc(-c3ccnc(=S)[nH]3)ccc2O1	0.631µM*	10.7µM*	0.447µM*	1.46µM*	?	nt
O=C(NCc1ccc(F)cc1)C1CC(=O)N(C2CCCCCCC2)C1 (stereo not drawn)	-3.5%	-1.6%	-5.8%	-2.1%[9.26 µM]	-0.3%	nt
C=CCOC(=O)C1=C(C)NC(SCC(=O)N(CC)CC)=C(C#N)C1c1ccccc1 (stereo not drawn)	-2.7%	0.5%	2.6%	-8.8%	16.4µM*	-13.7%
Nc1ccccc1C(=O)/C=C/c1ccc2c(c1)OCO2	3.16µM*	3.38µM*	3.16µM*	?	?	?
COc1cccc(-n2cc(C(=O)OCc3ccc(F)c(F)c3)c3ccccc3c2=O)c1	nt	-1.0%	nt	nt	nt	nt
O=C(NC(=S)N1CCN(c2ccc(O)cc2)CC1)c1cccs1	-5.8%	-19.7%	8.9%	2.1%	13µM*	nt
O=C(Cn1nnc(-c2cccs2)n1)OC1CCCCC1	2.5%	13.5µM*	-2.2%	-0.5%	-3.4%	-1.6%
Cc1ccc(NC(=O)c2ccc3c(=O)n4nc(Nc5ccccc5C)sc4nc3c2)cc1C	nt	-3.5%	nt	nt	nt	nt
CCOC(=O)c1c(-c2ccc(C)cc2C)csc1NC(=O)c1ccccc1Cl	nt	-4.7%	nt	nt	nt	-14.2%
COc1cccc2cc(C(=O)NCc3ccc(F)cc3)c(=N)oc12	-2.3%	8.49µM*	-0.1%	6.0%	23.4%	nt
CCc1ccccc1NC(=O)CSc1nnc(-c2ccco2)n1N	-2.2%	5.8%	-2.6%	0.1%	1.4%	8.0%
O=C(O)c1ccc(/C=C/C(=O)c2ccc3c(c2)OCCCO3)cc1	?	0.0757µM*	?	?	?	nt
Cc1ccc(Cl)cc1N1CCN(S(=O)(=O)c2ccc3c(c2)CC(C)N3C(=O)C2CCC2)CC1 (stereo not drawn)	nt	-8.6%	nt	nt	nt	nt
CC[C@H](C)[C@@H](NC(=O)O[C@@H]1C(=O)c2ccc(OC)cc2O[C@H]1c1ccc2c(c1)OCO2)C(=O)OC	nt	nt	nt	nt	nt	14.1%
COc1ccc(OC)c(N2C(=NC(=O)C3CCCCC3)SC3CS(=O)(=O)CC32)c1 (stereo not drawn)	-1.9%	0.7%	-0.7%	-0.2%[9.26 µM]	8.9%	nt
O=C(NNc1nc2ccccc2o1)c1ccccc1	0.794µM*	2.69µM*	?	16.1%	?	nt
COc1ccc(-c2csc3nc(-c4ccccc4)oc(=O)c23)cc1OC	-19.6%	-15.7%	-1.1%	?	14.3%	-69.2%
O=C(Cc1ccccc1)N1CCCC(c2nc(-c3ccc(S(=O)(=O)N4CCCC4)cc3)no2)C1 (stereo not drawn)	0.7%	5.7%	-5.4%	-15.1%	?	-45.4%
O=C(Nc1cccc(-c2csc(Nc3ccc(Cl)cc3)n2)c1)c1ccccc1	3.1%	12µM*	-2.8%	-13.9%	?	nt
C=CCn1c(C)cc(C(=O)COc2ccc(N(C)S(=O)(=O)c3ccc(NC(C)=O)cc3)cc2)c1C	nt	nt	nt	-5.8%	?	nt
Cc1ccc(-n2c(C)c([N+](=O)[O-])c3ccc(O)cc32)cc1	0.4%	-2.9%	-4.3%	-9.5%	?	nt
